In test [1] the test system is Plasmodium falciparum Sir2 (PF13_0152, Sir2A). In words: pfSir2 binders on small-molecule microarrays, primary screen, biochemical, small-molecule microarray, 635 nm fluorescence (AID 1098).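 Also: score merges spot fluorescence intensity with its signal-to-noise ratio.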 Particulars: small-molecule microarray binding, fluorescence 635 nm; higher = more signal.
Test [2] in a line: small-molecule microarray binders of probe aDKK1, primary screen, biochemical, biotinylated probe, 635/667 nm fluorescence (AID 1099).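 Also: score merges 667nm spot fluorescence with signal to noise across triplicate slides.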 Particulars: higher = more signal.
Test [3] can be described thus: small-molecule microarray binders of probe aCHRDL2, primary screen, biochemical, biotinylated probe, 635/667 nm fluorescence (AID 1100). Particulars: higher = more signal.
Test [4] can be described thus: splicing luciferase reporter signal modulators, primary screen, spliceosome inhibition project, cell-based, HEK293, splice +/- reporter (AID 1101).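 Also: HEK293 cells carrying a splicing-competent luciferase reporter gene; test concentration not given here.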 Particulars: luminescence, 24 h, higher = more signal, called active from +8 up or from −8 down.
The target of test [5] is Fibroblast growth factor 10 (Homo sapiens) (UniProt O15520). Kind of test: FGF10 binders on small-molecule microarrays, primary screen, biochemical, small-molecule microarray, 635 nm fluorescence (AID 1102). Particulars: FGF10 binding, fluorescence 635 nm, higher = more signal.
Test [6] relates to glycogen synthase kinase-3 (GSK3A per assay name; protocol says GSK3B). Kind of test: GSK3 binders on small-molecule microarrays, primary screen, biochemical, small-molecule microarray, 635 nm fluorescence, GSK3A (AID 1103). Also: the record names both GSK3A and GSK3B. Particulars: small-molecule microarray binding, fluorescence 635 nm; higher = more signal.
Test [7] addresses Epidermal growth factor receptor (Homo sapiens) (UniProt P00533). In words: EGFR binders on small-molecule microarrays, primary screen, biochemical, small-molecule microarray, 635 nm fluorescence (AID 1104).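 Also: score merges 667 nm emission intensity with spot signal to noise over triplicate slides.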 The settings on record: EGFR binding, higher = more signal.
For test [8], the target named is Follistatin-related protein 3 (Homo sapiens) (UniProt O95633). Kind of test: FSTL3 binders on small-molecule microarrays, primary screen, biochemical, small-molecule microarray, 635 nm fluorescence (AID 1105).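 Also: score merges emission near 667 nm and signal to noise per printed spot across three slides.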 The settings on record: FSTL3 binding, higher = more signal.
The target in test [9] is Dickkopf-related protein 1 (Homo sapiens) (UniProt O94907). In words: DKK1 binders on small-molecule microarrays, primary screen, biochemical, small-molecule microarray, 635 nm fluorescence scan (AID 1106).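 Also: score merges emission near 667 nm with signal to noise over three replicate slides.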 Particulars: DKK1 binding, higher = more signal.
Test [10] deals with Inhibin beta A chain (activin A). Kind of test: INHBA (activin A) binders on microarrays, primary screen, biochemical, small-molecule microarray, 635 nm fluorescence scan (AID 1107).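 Also: mouse activin A protein probed at 4.33 µg/mL on printed slides; score merges bound-protein fluorescence near 667 nm with spot signal-to-noise.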 The settings on record: small-molecule microarray binding, higher = more signal.
For test [11], the system named is Human papillomavirus type 1a protein E7 (residues 44-93). Kind of test: HPV1a E7 fragment binders on microarrays, primary screen, biochemical, small-molecule microarray, residues 44-93, 635 nm fluorescence (AID 1108).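 Also: E7 fragment applied at 1 µg/mL in TBST for 1 h at 4 C; score combines spot fluorescence with its signal to noise ratio.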 Particulars: small-molecule microarray binding, fluorescence 635 nm; higher = more signal.
Test [12] is described as follows: modulators of HCV replicon luciferase signal, primary screen, HCV replication inhibitor project, Huh7 cells, luciferase reporter (AID 1109).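 Also: huh7 hepatoma cells harbouring a luciferase neomycin HCV replicon reporter; luciferase luminescence as measure of HCV replicon replication; test concentration not given here.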 The settings on record: 48 h, higher = more signal.
The target in test [13] is Left-right determination factor 2 (Homo sapiens) (UniProt O00292). In words: LEFTY2 binders on small-molecule microarrays, primary screen, biochemical, small-molecule microarray, 635 nm fluorescence scan (AID 1110). Particulars: LEFTY2 binding, higher = more signal.
Test [14] addresses Calmodulin-1 (Homo sapiens) (UniProt P0DP23). In words: CALM1 binders on microarrays, EGTA buffer, profiling panel, biochemical, small-molecule microarray, Cy5-labelled CALM1 (AID 1111).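 Also: labelled calmodulin applied in Tris saline Tween buffer holding calcium plus EGTA and DTT.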 Particulars: Cy5-CALM1 binding fluorescence, higher = more signal.
Test [15] shares this target. Kind of test: calcium-bound CALM1 binders on microarrays, profiling panel, artefact control for SMM control-protein annotation, biochemical, small-molecule microarray, Cy5-labelled CALM1, plus calcium (AID 1112).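 Also: score merges spot fluorescence with signal to noise from triplicate slides.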 Particulars: Cy5-CALM1 binding fluorescence, higher = more signal.
Test [16] is described as follows: small-molecule microarray binders of probe aWnt5a, primary screen, biochemical, biotinylated probe, 635/667 nm fluorescence (AID 1113).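 Also: score merges 667 nm fluorescence intensity with signal-to-noise per printed feature.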 Particulars: higher = more signal.
A short description of test [17]: small-molecule microarray binders of probe aShh, primary screen, biochemical, biotinylated probe, 635/667 nm fluorescence (AID 1114).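 Also: probe is biotin-labelled aShh protein from a stem cell growth factor screen; measures binding of labelled protein to compounds printed on the slide; score merges feature fluorescence at 667 nm with signal-to-noise.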 The settings on record: higher = more signal.
Test [18] in a line: small-molecule microarray binders of probe aNog, primary screen, biochemical, biotinylated probe, 635/667 nm fluorescence (AID 1115).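 Also: probe is biotinylated aNog protein used at 0.15 µg/mL for 1 h at 4 C; z-score combines 667 nm fluorescence of each spot with its signal to noise.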 Particulars: higher = more signal.
The target in test [19] is Torsin-1A-interacting protein 1 (Homo sapiens) (UniProt Q5JTV8). In words: LAP1 binders from COS7 cell lysate, primary screen, small-molecule microarray, 635/667 nm fluorescence (AID 1116). The settings on record: COS7-hLAP1 lysate binding, 635 nm fluorescence, higher = more signal.
Test [20] concerns the target Alpha-bungarotoxin (Bungarus multicinctus) (UniProt P60615). Kind of test: alpha-bungarotoxin binders on microarray, profiling panel, artefact control for SMM control protein annotation, biochemical, small-molecule microarray, Alexa647 label, 635/667 nm fluorescence (AID 1117). Particulars: alpha-BTX-A647 binding fluorescence, higher = more signal.

Several values for one entry are separate records, joined by “and”; a condition that tells them apart may be missing. Identical values can stand only once. Activity calls are given as the source filed them.

Follistatin-related protein 3 (Homo sapiens), sequence (O95633 whole entry, looked up): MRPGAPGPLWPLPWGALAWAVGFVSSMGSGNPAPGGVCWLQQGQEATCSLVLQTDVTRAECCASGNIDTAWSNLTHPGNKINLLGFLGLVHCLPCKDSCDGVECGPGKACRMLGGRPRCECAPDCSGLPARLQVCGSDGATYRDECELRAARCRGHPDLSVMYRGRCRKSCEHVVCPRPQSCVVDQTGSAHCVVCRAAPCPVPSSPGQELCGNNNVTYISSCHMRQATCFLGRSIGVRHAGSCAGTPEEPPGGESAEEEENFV
Alpha-bungarotoxin (Bungarus multicinctus), sequence (P60615 whole entry, looked up): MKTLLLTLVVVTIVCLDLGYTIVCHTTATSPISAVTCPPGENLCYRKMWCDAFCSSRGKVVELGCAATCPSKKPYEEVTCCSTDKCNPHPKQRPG
Dickkopf-related protein 1 (Homo sapiens), sequence (O94907 whole entry, looked up): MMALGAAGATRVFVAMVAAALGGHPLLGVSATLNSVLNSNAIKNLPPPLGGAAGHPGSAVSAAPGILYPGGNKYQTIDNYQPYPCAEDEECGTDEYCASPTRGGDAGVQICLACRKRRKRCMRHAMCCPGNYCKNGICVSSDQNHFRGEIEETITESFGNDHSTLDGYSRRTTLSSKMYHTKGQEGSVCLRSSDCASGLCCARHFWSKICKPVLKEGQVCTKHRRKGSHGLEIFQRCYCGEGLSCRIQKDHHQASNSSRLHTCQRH
Epidermal growth factor receptor (Homo sapiens), sequence (P00533 whole entry, looked up): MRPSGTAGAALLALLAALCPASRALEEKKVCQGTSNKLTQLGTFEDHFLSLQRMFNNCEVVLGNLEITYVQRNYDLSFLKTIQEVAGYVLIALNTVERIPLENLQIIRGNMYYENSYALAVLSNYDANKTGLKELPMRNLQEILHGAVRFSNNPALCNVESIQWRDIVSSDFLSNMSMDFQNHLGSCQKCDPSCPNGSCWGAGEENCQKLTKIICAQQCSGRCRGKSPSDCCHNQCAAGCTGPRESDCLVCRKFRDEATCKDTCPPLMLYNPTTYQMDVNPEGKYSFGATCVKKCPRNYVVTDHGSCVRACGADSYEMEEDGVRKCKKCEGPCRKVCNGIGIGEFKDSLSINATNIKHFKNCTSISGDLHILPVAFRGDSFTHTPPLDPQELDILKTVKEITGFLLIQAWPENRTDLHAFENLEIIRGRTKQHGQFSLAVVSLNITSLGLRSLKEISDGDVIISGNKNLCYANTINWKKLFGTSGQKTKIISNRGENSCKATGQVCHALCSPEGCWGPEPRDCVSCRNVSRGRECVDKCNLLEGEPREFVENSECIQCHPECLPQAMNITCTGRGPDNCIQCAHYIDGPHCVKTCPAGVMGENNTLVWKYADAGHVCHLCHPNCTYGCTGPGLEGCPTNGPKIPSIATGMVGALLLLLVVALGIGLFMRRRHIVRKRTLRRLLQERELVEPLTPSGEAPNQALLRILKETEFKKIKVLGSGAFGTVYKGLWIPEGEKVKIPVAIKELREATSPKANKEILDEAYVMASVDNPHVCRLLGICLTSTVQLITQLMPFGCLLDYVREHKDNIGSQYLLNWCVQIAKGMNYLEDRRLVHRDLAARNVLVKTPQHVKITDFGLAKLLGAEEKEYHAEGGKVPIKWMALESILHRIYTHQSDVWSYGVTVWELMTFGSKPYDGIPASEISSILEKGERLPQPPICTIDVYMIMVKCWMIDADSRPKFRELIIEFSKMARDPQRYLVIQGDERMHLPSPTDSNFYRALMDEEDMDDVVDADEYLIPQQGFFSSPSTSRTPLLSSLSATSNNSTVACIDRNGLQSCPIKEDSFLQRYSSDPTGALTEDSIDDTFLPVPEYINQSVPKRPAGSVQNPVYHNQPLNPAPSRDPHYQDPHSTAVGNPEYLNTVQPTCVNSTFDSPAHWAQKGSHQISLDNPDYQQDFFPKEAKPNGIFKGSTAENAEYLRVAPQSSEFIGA
Torsin-1A-interacting protein 1 (Homo sapiens), sequence (Q5JTV8 whole entry, looked up): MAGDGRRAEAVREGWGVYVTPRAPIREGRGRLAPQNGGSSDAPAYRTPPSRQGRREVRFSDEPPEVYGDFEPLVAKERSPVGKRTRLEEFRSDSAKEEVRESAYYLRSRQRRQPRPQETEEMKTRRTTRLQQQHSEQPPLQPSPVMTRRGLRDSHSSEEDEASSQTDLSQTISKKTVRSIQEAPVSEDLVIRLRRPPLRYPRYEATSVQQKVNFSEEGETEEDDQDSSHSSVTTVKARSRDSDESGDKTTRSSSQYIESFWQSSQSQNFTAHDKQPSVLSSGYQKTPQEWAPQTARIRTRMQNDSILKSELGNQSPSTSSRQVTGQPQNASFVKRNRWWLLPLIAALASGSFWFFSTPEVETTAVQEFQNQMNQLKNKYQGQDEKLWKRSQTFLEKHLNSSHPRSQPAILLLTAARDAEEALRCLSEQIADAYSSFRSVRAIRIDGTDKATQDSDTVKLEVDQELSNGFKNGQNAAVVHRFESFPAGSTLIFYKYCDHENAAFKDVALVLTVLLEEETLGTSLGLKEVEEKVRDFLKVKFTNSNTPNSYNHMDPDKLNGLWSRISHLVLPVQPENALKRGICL
Fibroblast growth factor 10 (Homo sapiens), sequence (O15520 whole entry, looked up): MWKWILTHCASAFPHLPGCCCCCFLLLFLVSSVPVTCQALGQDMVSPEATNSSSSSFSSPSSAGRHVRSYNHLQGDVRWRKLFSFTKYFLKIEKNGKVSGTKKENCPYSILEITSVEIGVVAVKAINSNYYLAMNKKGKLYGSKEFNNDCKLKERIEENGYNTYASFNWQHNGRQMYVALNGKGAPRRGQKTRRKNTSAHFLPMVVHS
Left-right determination factor 2 (Homo sapiens), sequence (O00292 whole entry, looked up): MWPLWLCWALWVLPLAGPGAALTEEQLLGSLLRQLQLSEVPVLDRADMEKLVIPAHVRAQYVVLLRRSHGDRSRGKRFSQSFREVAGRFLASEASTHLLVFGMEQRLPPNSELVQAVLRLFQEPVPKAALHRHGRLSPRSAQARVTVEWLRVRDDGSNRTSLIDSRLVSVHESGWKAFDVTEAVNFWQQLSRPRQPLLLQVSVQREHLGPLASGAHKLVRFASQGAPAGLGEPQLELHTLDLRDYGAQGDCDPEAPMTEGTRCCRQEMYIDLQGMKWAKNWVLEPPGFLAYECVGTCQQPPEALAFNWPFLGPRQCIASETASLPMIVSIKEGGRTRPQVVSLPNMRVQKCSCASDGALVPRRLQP

As to `C=CCN(C(=O)C(c1cccs1)N(C(=O)/C=C\C(=O)O)C(C)(C)CO)C(C)(C)C` (stereo not given), the composite z-score was -0.387 and -0.159 in test [1]; -0.136 and -0.239 in test [2]; 0.784 and 0.498 in test [3]; -1.22 and -1.16 in test [5]; -0.489 and -0.532 in [6]; -0.928 and -0.661 in test [7]. Moreover, the composite z-score in test [8] is -1.54 and -1.07; in test [9] it was -1.53 and -1.58; in test [10], -0.792 and -0.643; in [11], -0.453 and -0.0211; in [13], -2.3 and -1.73; in [14], -0.243 and -0.782. Moreover, the composite z-score was -0.403 and 0.164 in test [15]; -0.124 and -0.197 in test [16]; -0.0553 and -0.0769 in test [17]; 0.945 and 0.25 in test [18]; 0.78 and -0.351 in test [19]; 0.489 and 0.895 in test [20]. The z-score was -1.67 (inactive) and -1.52 (inactive) in test [4]; -0.0094 and 0.0766 in test [12].
Turning to `O=C(NN=C1C[C@@H](O)[C@@H](O)[C@@H]2[C@@H]3C(=O)N(Cc4ccc5c(c4)OCO5)C(=O)[C@@H]3CC[C@H]12)OCc1ccccc1`, the composite z-score in test [1] was -0.345; in test [2], 0.118; in test [3] it was 0.298; in test [5] it was -0.464; in [6] it was -1.2; in test [7], -0.0036. The composite z-score is -0.904 in [8]; -1.57 in test [9]; -2.22 in test [10]; -0.984 in [11]; 0.227 in [13]; -0.643 in test [14]. The composite z-score was -1.29 in [15]; 0.0718 in test [16]; 0.0796 in [17]; -0.363 in test [18]; -0.842 in test [19]; -0.394 in [20]. The z-score is 0.0692 (inactive) in test [4] and 0.401 in [12].
Turning to `COC(=O)C1=C(C)N(Cc2ccccc2)[C@]23O[C@](C(=O)OC)(C(=O)N2[C@@H]1c1ccccc1)[C@@H](C(=O)OC)[C@H]3C(=O)OC`, the composite z-score in test [1] was -0.16 and 0.25; in test [2], -0.188 and -0.2; in [3] it was -0.248 and -0.593; in [5], 0.393 and 0.372; in [6], -0.969 and 0.317; in [7], -0.574 and 0.608. Moreover, the composite z-score was -1.14 and 0.664 in [8]; -0.0647 and 0.549 in [9]; 0.59 and 0.153 in test [10]; -1.08 and 0.025 in [11]; -0.2 and 0.674 in test [13]; -0.602 and 0.395 in [14]. Besides, the composite z-score in test [15] was -0.636 and -0.505; in test [16], -0.173 and -0.16; in test [17], -0.123 and -0.0553; in test [18] it was -0.394 and -0.255; in test [19], 0.118 and 0.409; in [20] it was -1 and -0.239. The z-score is -0.259 (inactive) and 0.0138 (inactive) in test [4]; -0.685 and 1.33 in test [12].
As to `C[N+](C)(C)CCCCNC(=O)[C@@H]1C[C@@H]2C(=O)N[C@@H](CCCC[N+](C)(C)C)C(=O)N2[C@@H]1c1cccc(OCCO)c1`, the composite z-score in test [1] was 1.03 and 0.616; in test [2] it was 0.0631 and 0.217; in test [3], -0.0665 and 0.574; in [5], 1.51 and 1.4; in test [6] it was 1.35 and 0.785; in test [7] it was 1.33 and 0.0943. In addition, the composite z-score in test [8] was 1.5 and 1.33; in [9] it was 2.14 and 1.67; in test [10] it was 0.804 and -0.833; in [11], 0.845 and 0.331; in test [13], 1.59 and 1.49; in test [14], -1.47 and -1.67. In addition, the composite z-score in [15] was -2.01 and -0.543; in test [16] it was -0.0758 and 0.048; in test [17] it was 0.23 and -0.0232; in test [18] it was -0.12 and 0.0139; in test [19], 2.23 and 1.62; in test [20] it was -0.257 and 1.62. For the same molecule, the z-score in test [4] was -0.21 (inactive) and 0.129 (inactive); in [12], -0.552 and -0.848.
Take `COC(=O)C1=C(C)N(Cc2ccccc2)[C@]23O[C@](C(=O)OC)(C(=O)N2[C@@H]1c1ccccc1)[C@H]1C(=O)N(c2ccccc2)C(=O)[C@H]13`: the composite z-score is 0.224 and 0.295 in [1]; -0.0965 and 0.134 in test [2]; -0.362 and -0.418 in [3]; 0.775 and 1.09 in test [5]; 0.989 and 0.463 in [6]; 0.367 and 0.392 in test [7]. Moreover, the composite z-score was 0.514 and 0.835 in test [8]; 0.629 and 0.666 in test [9]; 0.111 and -0.155 in test [10]; -0.167 and 0.131 in test [11]; 0.688 and 0.613 in test [13]; 0.361 and -0.212 in [14]. In addition, the composite z-score is -0.298 and -0.362 in test [15]; -0.197 and -0.0882 in [16]; -0.304 and -0.0066 in [17]; -0.341 and 0.0299 in [18]; -0.233 and 0.633 in test [19]; 1.34 and 1.08 in test [20]. Moreover, the z-score was 0.0537 (inactive) and -0.654 (inactive) in test [4]; -0.716 and -0.479 in [12].

These data come from PubChem BioAssay.
